# Reference: ChEMBL document CHEMBL3988442, “University of Dundee, Small-Polar-MMV Screening Library” (2021)
# For some assays here: Entries with a potency or affinity are not part of this list.
# Key:
# Design in all cases: scale not given: direction of the effect not stated beside the values
# [1] = molecular target: Protein translocase subunit SecA (Escherichia coli (strain K12)) (UniProt P10408); experiment: Assay to Identify E. coli SecA ATPase Inhibitors; format: functional; conditions: 30 µM
# [2] = molecular target: T1, Ubiquitin-activating enzyme e1, putative (Leishmania donovani (strain BPK282A1)) (UniProt E9BSI1); experiment: Leishmania donovani Ubiquitin Activating Enzyme (LdE1); format: functional; conditions: 30 µM
# T1 sequence (whole entry): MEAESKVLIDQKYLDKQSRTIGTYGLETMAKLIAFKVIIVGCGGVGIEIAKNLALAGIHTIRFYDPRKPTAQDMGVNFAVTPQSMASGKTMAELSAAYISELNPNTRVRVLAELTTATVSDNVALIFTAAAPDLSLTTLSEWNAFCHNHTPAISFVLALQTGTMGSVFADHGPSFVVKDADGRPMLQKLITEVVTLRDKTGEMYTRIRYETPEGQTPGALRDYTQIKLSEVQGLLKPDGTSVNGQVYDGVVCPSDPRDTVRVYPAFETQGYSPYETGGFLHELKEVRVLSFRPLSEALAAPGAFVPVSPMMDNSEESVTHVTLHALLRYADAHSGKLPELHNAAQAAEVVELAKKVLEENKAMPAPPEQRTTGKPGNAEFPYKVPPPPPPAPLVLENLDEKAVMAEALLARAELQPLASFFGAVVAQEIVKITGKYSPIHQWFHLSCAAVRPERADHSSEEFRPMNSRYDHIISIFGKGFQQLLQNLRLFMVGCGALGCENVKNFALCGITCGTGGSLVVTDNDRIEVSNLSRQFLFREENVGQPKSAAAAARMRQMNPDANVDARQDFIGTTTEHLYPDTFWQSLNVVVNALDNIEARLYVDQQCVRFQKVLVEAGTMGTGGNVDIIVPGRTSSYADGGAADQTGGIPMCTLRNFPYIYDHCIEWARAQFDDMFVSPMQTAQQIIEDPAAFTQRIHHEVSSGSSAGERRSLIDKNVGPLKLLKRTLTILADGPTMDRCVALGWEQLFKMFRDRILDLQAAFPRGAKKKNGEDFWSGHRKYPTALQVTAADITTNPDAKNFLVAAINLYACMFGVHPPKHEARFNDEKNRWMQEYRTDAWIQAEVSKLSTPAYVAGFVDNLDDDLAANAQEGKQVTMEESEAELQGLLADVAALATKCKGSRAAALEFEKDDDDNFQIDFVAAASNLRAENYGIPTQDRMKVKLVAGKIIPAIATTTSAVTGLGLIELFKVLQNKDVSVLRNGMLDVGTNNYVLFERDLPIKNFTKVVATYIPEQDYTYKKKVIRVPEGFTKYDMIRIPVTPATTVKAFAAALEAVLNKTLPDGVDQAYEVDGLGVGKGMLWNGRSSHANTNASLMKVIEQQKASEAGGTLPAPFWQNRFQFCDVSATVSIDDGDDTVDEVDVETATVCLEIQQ
# [3] = molecular target: AMP-activated protein kinase, AMPK (Homo sapiens) (UniProt P54646+O43741+P54619+Q9UGJ0+Q9Y478+Q13131+Q9UGI9); experiment: AMP-dependent Kinase enzyme assay. An in vitro enzyme assay that detects ADP turnover that is directly proportional to AMPK activity. This uses naive AMPK that is activated during the assay with MK-8722; format: functional; conditions: 30 µM
# [4] = molecular target: Sialic acid-binding Ig-like lectin 9 (Homo sapiens) (UniProt Q9Y336); experiment: Hs-Siglec9 ALPHAscreen SOP 20170721; conditions: 10 µM
# Trypanosoma cruzi = experiment: Trypanosoma cruzi phosphomannomutase and mannose-1-phosphate guanylyltransferase assay; format: functional; conditions: 10 µM
# [5] = molecular target: T2, Arginase-2, mitochondrial (Homo sapiens) (UniProt P78540); experiment: in vitro enzyme assay to detect the production of urea directly proportional to the activity of Arginase II; format: functional; conditions: 33.3 µM; note: in the data most compounds retested in dose-response had high values
# T2 sequence (whole entry): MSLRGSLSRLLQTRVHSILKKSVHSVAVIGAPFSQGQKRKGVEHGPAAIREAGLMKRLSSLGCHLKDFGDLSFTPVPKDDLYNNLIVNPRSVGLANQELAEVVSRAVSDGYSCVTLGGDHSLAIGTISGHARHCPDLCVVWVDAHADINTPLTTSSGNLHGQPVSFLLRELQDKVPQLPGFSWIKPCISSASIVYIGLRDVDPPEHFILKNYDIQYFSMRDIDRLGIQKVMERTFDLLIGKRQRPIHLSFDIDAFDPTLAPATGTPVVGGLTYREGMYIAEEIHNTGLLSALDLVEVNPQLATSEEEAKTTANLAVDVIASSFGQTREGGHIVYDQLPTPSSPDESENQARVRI
# [6] = molecular target: T3, Proteasome subunit beta (Trypanosoma cruzi) (UniProt O96673); experiment: Trypanosoma cruzi proteasome chymotrypsin-like activity (TcProtChymo) assay.; note: in the data most compounds retested in dose-response had high values; format: functional; conditions: 9.37 µM
# T3 sequence (whole entry): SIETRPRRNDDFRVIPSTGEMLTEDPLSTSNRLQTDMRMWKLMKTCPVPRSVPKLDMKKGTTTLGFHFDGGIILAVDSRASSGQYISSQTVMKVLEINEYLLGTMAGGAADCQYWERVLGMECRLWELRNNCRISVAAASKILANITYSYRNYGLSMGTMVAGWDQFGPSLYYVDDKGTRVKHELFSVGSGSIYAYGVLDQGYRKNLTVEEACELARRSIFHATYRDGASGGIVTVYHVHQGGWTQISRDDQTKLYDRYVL
# Homo sapiens = species: Homo sapiens; experiment: To identify inhibition of the IFN signalling (Jak-Stat) pathway via expression of an eGFP reporter gene under the control of an IFN-stimulated response element (ISRE) containing MxA promoter.; format: functional; conditions: 30 µM
# [7] = molecular target: T4, Tyrosyl-tRNA synthetase, putative (Trypanosoma cruzi (strain CL Brener)) (UniProt Q4DSP6); experiment: Trypanosoma cruzi tyrosyl tRNA synthetase (TcYRS) _High Tyrosine SOP; format: functional; conditions: 30 µM; note: in the data most compounds retested in dose-response had high values
# T4 sequence (whole entry): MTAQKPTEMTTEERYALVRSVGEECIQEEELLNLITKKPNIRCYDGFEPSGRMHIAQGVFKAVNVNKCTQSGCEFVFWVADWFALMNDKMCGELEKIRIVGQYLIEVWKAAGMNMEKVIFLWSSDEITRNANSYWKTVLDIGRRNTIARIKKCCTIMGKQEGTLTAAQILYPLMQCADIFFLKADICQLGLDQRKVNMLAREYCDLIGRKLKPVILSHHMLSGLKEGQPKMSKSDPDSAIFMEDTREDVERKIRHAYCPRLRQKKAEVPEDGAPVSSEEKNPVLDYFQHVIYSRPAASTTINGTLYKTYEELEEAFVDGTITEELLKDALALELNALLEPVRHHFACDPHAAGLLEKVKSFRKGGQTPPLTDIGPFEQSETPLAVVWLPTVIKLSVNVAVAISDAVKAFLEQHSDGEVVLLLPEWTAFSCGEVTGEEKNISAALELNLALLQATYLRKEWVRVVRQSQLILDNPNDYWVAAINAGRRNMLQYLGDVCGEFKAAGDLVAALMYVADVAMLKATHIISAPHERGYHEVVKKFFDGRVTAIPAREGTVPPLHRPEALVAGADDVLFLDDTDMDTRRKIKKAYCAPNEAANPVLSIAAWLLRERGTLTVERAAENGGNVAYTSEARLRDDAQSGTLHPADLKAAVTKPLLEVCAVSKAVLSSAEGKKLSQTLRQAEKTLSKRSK
# [8] = molecular target: T4, Tyrosyl-tRNA synthetase, putative (Trypanosoma cruzi (strain CL Brener)); experiment: Trypanosoma cruzi tyrosyl tRNA synthetase (TcYRS) SOP; format: functional; conditions: 30 µM
# [9] = molecular target: Chromo domain-containing protein 1 (Saccharomyces cerevisiae (strain ATCC 204508 / S288c) (Baker's yeast)) (UniProt P32657); experiment: ScCHD-1 Enzyme Inhibition Assay; format: functional; conditions: 30 µM; note: in the data most compounds retested in dose-response had high values
# Sequence of Chromo domain-containing protein 1 (Saccharomyces cerevisiae (strain ATCC 204508 / S288c) (Baker's yeast)) (P32657 whole entry, the tested form may be a part): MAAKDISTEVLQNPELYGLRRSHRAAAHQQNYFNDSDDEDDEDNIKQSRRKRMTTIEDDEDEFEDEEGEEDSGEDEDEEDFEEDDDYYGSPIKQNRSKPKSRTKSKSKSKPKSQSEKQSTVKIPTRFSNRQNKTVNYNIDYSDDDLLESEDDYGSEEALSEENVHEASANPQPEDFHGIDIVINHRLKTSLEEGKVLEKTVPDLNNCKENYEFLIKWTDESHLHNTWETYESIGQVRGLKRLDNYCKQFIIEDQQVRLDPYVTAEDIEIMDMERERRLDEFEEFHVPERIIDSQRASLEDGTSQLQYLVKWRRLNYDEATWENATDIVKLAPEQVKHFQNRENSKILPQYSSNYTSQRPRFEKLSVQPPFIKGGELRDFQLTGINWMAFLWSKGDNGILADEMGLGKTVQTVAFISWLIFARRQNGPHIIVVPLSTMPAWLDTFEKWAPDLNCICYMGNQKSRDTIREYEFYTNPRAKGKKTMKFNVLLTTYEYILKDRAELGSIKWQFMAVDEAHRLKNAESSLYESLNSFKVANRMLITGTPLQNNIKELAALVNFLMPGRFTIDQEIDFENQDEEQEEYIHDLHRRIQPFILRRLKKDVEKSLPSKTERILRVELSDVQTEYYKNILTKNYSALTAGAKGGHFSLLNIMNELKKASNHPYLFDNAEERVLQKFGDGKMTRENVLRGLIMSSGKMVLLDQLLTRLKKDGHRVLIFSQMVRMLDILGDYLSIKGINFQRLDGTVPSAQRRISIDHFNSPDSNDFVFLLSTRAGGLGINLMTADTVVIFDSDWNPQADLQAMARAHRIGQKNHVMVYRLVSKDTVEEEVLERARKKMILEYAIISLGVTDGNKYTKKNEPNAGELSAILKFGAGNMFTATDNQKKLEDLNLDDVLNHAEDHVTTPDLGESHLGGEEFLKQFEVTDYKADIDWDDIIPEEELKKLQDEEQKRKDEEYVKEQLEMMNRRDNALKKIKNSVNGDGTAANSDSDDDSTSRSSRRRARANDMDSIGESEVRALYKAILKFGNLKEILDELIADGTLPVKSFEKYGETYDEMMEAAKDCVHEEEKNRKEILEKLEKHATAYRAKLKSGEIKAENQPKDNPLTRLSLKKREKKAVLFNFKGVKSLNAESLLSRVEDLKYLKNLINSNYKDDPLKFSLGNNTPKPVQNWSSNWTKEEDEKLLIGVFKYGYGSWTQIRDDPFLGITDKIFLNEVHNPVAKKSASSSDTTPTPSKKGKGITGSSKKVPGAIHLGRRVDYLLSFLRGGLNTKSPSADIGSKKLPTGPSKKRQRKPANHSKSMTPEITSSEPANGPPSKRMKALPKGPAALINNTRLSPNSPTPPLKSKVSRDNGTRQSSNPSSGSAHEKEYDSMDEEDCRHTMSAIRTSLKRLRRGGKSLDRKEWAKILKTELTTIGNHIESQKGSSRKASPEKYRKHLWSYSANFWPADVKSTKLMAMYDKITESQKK
# Sequence of Sialic acid-binding Ig-like lectin 9 (Homo sapiens) (Q9Y336 whole entry): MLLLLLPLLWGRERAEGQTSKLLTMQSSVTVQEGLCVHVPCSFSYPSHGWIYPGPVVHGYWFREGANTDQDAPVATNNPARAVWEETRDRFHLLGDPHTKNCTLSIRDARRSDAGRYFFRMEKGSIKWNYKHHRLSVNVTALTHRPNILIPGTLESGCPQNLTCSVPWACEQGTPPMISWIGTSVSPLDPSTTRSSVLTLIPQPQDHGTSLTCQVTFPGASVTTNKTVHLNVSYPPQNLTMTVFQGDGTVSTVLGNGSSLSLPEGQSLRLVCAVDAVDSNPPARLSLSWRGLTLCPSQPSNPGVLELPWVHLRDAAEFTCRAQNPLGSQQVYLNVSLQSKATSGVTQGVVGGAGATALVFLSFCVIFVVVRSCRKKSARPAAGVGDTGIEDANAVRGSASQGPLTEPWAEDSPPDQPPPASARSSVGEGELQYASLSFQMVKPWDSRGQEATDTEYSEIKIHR
# Sequence of Protein translocase subunit SecA (Escherichia coli (strain K12)) (P10408 whole entry): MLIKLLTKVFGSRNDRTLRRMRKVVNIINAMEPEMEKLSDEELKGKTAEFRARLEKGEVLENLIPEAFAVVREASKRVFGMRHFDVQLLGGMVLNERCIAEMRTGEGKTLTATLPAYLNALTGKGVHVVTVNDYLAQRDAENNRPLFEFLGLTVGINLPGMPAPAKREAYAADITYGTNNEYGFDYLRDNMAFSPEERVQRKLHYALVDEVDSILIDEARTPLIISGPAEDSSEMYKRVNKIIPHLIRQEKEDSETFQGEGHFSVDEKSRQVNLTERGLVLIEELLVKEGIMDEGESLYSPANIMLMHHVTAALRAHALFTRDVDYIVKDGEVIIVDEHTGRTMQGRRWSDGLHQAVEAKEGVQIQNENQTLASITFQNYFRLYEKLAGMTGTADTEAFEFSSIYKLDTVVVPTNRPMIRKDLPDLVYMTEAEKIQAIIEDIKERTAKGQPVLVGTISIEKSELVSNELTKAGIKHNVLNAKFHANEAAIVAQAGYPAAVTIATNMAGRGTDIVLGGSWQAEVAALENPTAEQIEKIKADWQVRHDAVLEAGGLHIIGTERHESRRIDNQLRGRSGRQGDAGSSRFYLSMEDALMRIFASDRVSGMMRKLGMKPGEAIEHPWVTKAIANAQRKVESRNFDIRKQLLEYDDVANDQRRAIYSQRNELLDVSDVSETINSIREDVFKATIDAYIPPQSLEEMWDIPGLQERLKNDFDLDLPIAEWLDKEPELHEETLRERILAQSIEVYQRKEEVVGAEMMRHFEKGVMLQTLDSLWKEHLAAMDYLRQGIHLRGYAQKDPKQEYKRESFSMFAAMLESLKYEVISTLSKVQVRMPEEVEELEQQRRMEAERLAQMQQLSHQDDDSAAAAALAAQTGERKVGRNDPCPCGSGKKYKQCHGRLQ
SMILES,Percent Effect [1] [%],Percent Effect [2] [%],Percent Effect [3] [%],Percent Effect [4] [%],Percent Effect (Trypanosoma cruzi) [%],Percent Effect [5] [%],Percent Effect [6] [%],Percent Effect (Homo sapiens) [%],Percent Effect [7] [%],Percent Effect [8] [%],Percent Effect [9] [%]
CSCCCN1CC[C@@H](NC(=O)c2cnccn2)[C@H](O)C1,-3.48,5.41,-0.599,6.12,3.09,-1.43,11.6,5.1,8.99,19.5,1.39
CCn1ccnc1-c1nc2cc(S(=O)(=O)N3CCCC3)ccc2n1C,-6.04,0,3.54,25.2,4.31,6.36,4.97,2.47,3.23,10,100
COc1cccc(CN(C)C(=O)CSc2ccc3c(c2)OCCO3)c1,-7.29,-10.5,15.3,0.77,-0.876,-2.37,6.62,6.47,-4.25,-15.6,0.365
O=C(CCc1ccsc1)N1CCC(Cc2ccc(CO)cc2)C1 (configuration not stated),2.19,4.17,-0.478,-3.78,-6.9,3.53,12.5,-1.24,3.16,7.69,-1.32
Cc1cc2c(cc1C)C(NCc1nnc3n1CCCCC3)CCCO2 (configuration not stated),0.0306,2.7,-8.53,10.2,6.94,17.1,0.944,-23.2,2.15,6.17,-5.02
Cn1cc(CCNC(=O)NCc2nnc3n2CCC3)cn1,-2.08,15.2,-4.15,10.9,-1.6,2.28,-0.573,4.78,1.48,16.5,-6.44
CCOCC(O)CN1CCN(C(=O)c2ccnc(N(C)C)c2)CC1 (configuration not stated),-2.11,2.7,-5.93,13.5,5.99,1.43,0,-4.49,1.59,7.32,-3.55
Cc1nccc(CNC(=O)NCCOc2ccc(F)c(F)c2)n1,-4.87,0,-0.557,27.5,4.25,-1.43,14.8,8.46,4.76,9.76,-9.47
COc1ccc(Cc2nnc(SC)o2)cc1OC,-4.8,0,-3.66,1.57,6.72,-1.56,8.72,-12.7,3.83,11.1,-3.69
CCc1noc(C(C)N(C)CC(=O)Nc2ccc(C)cc2)n1 (configuration not stated),-4.41,0,2.85,1.79,-2.55,-0.455,-0.887,-0.282,-1.07,-2.5,2.11
CC(C)(O)C1CCN(C(=O)Nc2nc(-c3ccccc3)ns2)CC1,-2.39,2.7,-2.64,7.48,2.25,18.6,18.8,55.5,1.07,3.7,-3.52
CCS(=O)(=O)N1CCOC2(CCCN(c3ccc(C)nn3)C2)C1 (configuration not stated),-0.413,2.67,3.56,2.28,-1.35,-48.9,6.67,-5.88,-1.04,-2.5,0.0361
NC(=O)c1ccc(N2CCCCC2)c(NC(=O)c2cncc(Br)c2)c1,-3.53,5.2,10.4,12.7,2.06,-78.6,12.5,35.7,3.23,11.1,-2.92
C[S+]([O-])c1nncn1CC(=O)c1ccc2c(c1)CCO2 (configuration not stated),-5.7,8.11,-3.44,36.4,3.23,26.6,12.4,-10.5,3.23,16.1,-9.11
O=C(CCc1ccc(Cl)s1)N1CCCC(n2cncn2)C1 (configuration not stated),-2.21,-2.53,3.52,6.43,-0.0944,5.32,-3.36,-2.4,0.493,-1.27,0.688
CC(C)NC(=O)N1CC[C@@H]2CN(Cc3cccc(Cl)c3)S(=O)(=O)[C@@H]2CC1,-0.309,8,9.12,-2.2,-7.34,-59.3,13.5,35.6,0,10,-7.22
CN(C)c1ccc(CNC(=O)c2ccc(Cl)cc2F)cc1,-6.46,21.1,-2.58,2.05,1.46,-4.73,13.7,11.1,4.25,20.8,-6.29
O=C(C1CCOCC1)N1C[C@@H]2[C@@H](C1)OCC(=O)N2CC1CC1,-1.53,-192,0.601,-6.86,-19.1,0.319,19.2,-0.484,-222,-451,-3.21
Cc1noc2ncc(C(=O)N3CCCC3c3cnn(C)c3)cc12 (configuration not stated),-1.99,2.53,-1.98,-2,-2.17,-3.42,3.52,12,-3.45,-1.27,-2.49
COC(=O)C(C)(C)NC(=O)C1CC(=O)N(C)C1 (configuration not stated),-1.38,-2.74,-4.39,9.64,2.78,-0.798,3.17,-3.68,-1.04,8.64,4.14
CC(C)Oc1cc(N2CCC(N3CCC(O)CC3)CC2)nc(N)n1,0.0362,8.11,-10,8.23,4.63,-0.476,11,12.1,8.99,17.1,-4.42
COCC1COCCC12CCN(C(=O)CCc1ccccc1)CC2 (configuration not stated),-7.38,0,1.05,-3.38,-2.73,0,4.65,-6.87,3.96,3.66,6.04
